HT1080-NT tox = kills 2HG-producing HT-1080-NT fibrosarcoma cells | HT-1080-NT fibrosarcoma viability, CellTiter-Glo ATP luminescence, 48 h | Potency, µM (doses to about 46.1 µM), without a hit: top-dose activity, negative = less viability, hits mostly cytotoxic | 360,000 compounds, 1.6% hits;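 further: NT is the 2HG producing partner of a matched IDH1 knockdown line; potency means the concentration at half of the fitted maximal effect; 0% = DMSO-treated cells and -100% = media-only wells without cells; nearly all actives have a fitted effect of over 55% in size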
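HT-1080-NT fibrosarcoma cells (2HG-overproducing), 750 cells/well in RPMI with 5% FBS, dosed after 2 h and incubated 48 h at 37C. CellTiter-Glo luminescence normalized to DMSO and no-cell wells; concentration-response curves fitted and classed.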
DT40 TDP1 no CPT = qHTS for Inhibitors of human tyrosyl-DNA phosphodiesterase 1 (TDP1): qHTS in cells in absence of CPT; Potency, µM (top dose mostly 46.2 µM), without a hit: at the highest dose activity change, negative = growth inhibition, hits mostly inhibitors; 420,000 compounds, 15% hits; DT40 Tdp1-/- hTDP1 cells, no CPT, ATP luminescence, 48 h; AID 686978, 2013; further: potency means the concentration at half of the fitted maximal effect; nearly all actives have a fitted effect of over 55% in size
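Growth kinetics read by CellTiter-Glo luminescence after ≥48 hr at 37 °C. Cells: DT40 Tdp1-/- stably carrying human TDP1, 400 per well, compound exposure in the absence of CPT (DMSO vehicle).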
IL-1B inflam inh = blocks inflammasome-driven IL-1 beta release. activity change, % at 57.5 µM. THP-1 LPS/ATP IL-1B secretion, AlphaLISA, 16 h; active compounds read low. AID 743279. 360,000 compounds, 4.7% hits; in the data active means activity change below about -50%; inconclusive means mostly about -30% to -49%
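THP-1 cells pretreated 1 hr with compounds (up to 57.5 uM final), then stimulated with LPS (250 ng/mL final) plus ATP (1.25 mM final); secreted IL-1B measured by AlphaLISA after 16 hr, decreased signal indicating inhibition.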
DT40 TDP1 CPT = growth inhibition of DT40 Tdp1-/-;hTDP1 cells with camptothecin (screen for TDP1 inhibitors). chicken DT40 Tdp1-/-;hTDP1 cells + 20 nM CPT, ATP luminescence, 48 h. Potency, µM (doses to about 46.2 µM), inactives show at the top dose activity change, negative = growth inhibition, most hits filed as inhibitors. 420,000 compounds, 12% hits; further: potency means the concentration at half of the fitted maximal effect; nearly all actives have a fitted effect of over 55% in size
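Chicken DT40 Tdp1-/- cells complemented with human TDP1, 400 cells/well, exposed to compounds plus 20 nM camptothecin for at least 48 h at 37 C; viability read as ATP content by CellTiter-Glo luminescence.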
HT1080 IDH1KD tx = toxicity to HT-1080 IDH1 knockdown cells (counter line); HT-1080 IDH1 knockdown viability, ATP luminescence, 48 h; Potency, µM (series often up to 46.1 µM), without a hit: at the top dose activity, negative = toxicity, actives largely listed as cytotoxic; 360,000 compounds, 2% hits;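 further: potency means the concentration at half of the fitted maximal effect; 0% = DMSO wells and -100% = cell-free medium wells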
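HT-1080-IDH1KD cells (IDH1 knocked down), 750/well in RPMI with 5% FBS, treated with compound 48 h at 37 degrees C. Viability by CellTiter-Glo luminescence, normalised to DMSO and no-cell wells; concentration-response curves classed.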
* hit, by the source's call; ? = inconclusive; . = no result given; [ ] = dose if it differs, or a comment. Rows were chosen to be rich in hits. Some 19% of all compounds tested hit in one or more screens of this group. Unless noted, the call rests on the fitted dose curve; in most records, active means well fitted curve in the direction sought with a large enough effect; inconclusive means small, poorly fitted or top-dose-only effect, or another doubt; inactive means no such curve, though single readings can be large; an effect the other way counts as inactive or inconclusive. Unless noted, on the % scale 0 is the no-effect control and ±100 the full control effect.

SMILES	HT1080-NT tox	DT40 TDP1 no CPT	IL-1B inflam inh	DT40 TDP1 CPT	HT1080 IDH1KD tx
Cc1ccc2nc(C)cc(Nc3ccc([N+](=O)[O-])cc3)c2c1	-13%	0.92µM*	15	1µM*	?
CCc1nn2c(=O)cc(COc3cccc(NC(=O)c4ccco4)c3)nc2s1	18%	?	-10	21µM*	0%
O=C(NCCCN1CCN(c2ccccc2F)CC1)C1CCN(S(=O)(=O)N2CCOCC2)CC1	2%	4%	15	7%	2%
CC(=O)c1ccc(NC(=O)CSc2ccc3nnc(CCNS(=O)(=O)c4ccc(C)cc4)n3n2)cc1	.	?	.	-28%	.
c1ccc(Cn2c(Cn3c(-c4cnccn4)nc4ccccc43)nc3ccccc32)cc1	?	?	-14	26µM*	-16%
COC(=O)C1=CC(C(=O)c2cccs2)=NN(c2ccc(OC)cc2)C1C(=O)OC (stereo not given)	-24%	?	-69*	?	-14%
COc1cc(/C=N/NC(=O)CCc2c(C)n[nH]c2C)ccc1O	10%	-6%	9	-3%	9%
CCCN=C1CC(C)(C)CC(=O)/C1=C(/O)CCC	17%	-2%	6	-1%	9%
CCN1C(=O)N[C@H](c2ccc(Br)cc2)C(C(=O)OC)=C1C	-7%	-16%	7	-5%	3%
CCc1cc(C(=O)N(C)CC(=O)N(CC(C)C)c2c(N)n(CC(C)C)c(=O)[nH]c2=O)sc1C	0%	2%	-2	1%	9%
CN(C)S(=O)(=O)N1CCC(Oc2ccc(C(=O)N3CCCCCCC3)cc2)CC1	-4%	16µM*	0	16µM*	-4%
O=C1CC(c2nc3ccccc3n2CCC2CCCCC2)CN1c1ccccc1Cl (stereo not given)	.	?	.	-19%	.
CCOC(=O)C(C)N1C(=O)S/C(=C/c2cc(C)n(-c3ccccn3)c2C)C1=O (stereo not given)	-4%	16µM*	-28	?	0%
CC(C)CCNC(=O)CCn1c(=O)c2cccn2c2cccnc21	.	-16%	.	8%	.
c1coc(CNc2ncnc3sc4c(c23)CCCCC4)c1	-7%	?	-3	?	-24%
CCCCC(=O)NC(c1ccc(Cl)cc1Cl)c1ccc2cccnc2c1O (stereo not given)	?	2.9µM*	179	6.5µM*	?
COc1ccc2nc(SCC(=O)N(C)C3CCCCC3)c(C#N)cc2c1	9%	?	-20	?	-1%
O=C(C1CC1)N1CCN(Cc2ccccc2)CC1	-23%	-5%	24	0%	10%
CC(C)Cn1cc(NC(=O)Nc2cccc(C(F)(F)F)c2)c2ccccc2c1=O	.	?	.	21µM*	.
COc1ccc(N2CCN(Cc3nc(Cc4cccc(F)c4)no3)C(C)C2)cc1 (stereo not given)	2%	18µM*	2	-25%	4%
O=C(CS)Nc1ccc2ccccc2c1	21µM*	4.1µM*	-95*	2.9µM*	21µM*
COc1cc(/C=N/NC(=O)CC23CC4CC(CC(C4)C2)C3)cc(Br)c1OCC(=O)N(C)C	?	18µM*	-25	21µM*	?
COc1cccc(S(=O)(=O)Nc2ccc3c(c2)OCCO3)c1	-10%	?	6	?	-10%
CCOC(=O)c1c(N)sc2c1CCC1C(=O)N(C3CCCCC3)C(=O)C21 (stereo not given)	-6%	26µM*	-19	?	-21%
CCOC(=O)c1ccc(NC(=S)N(CCCN2CCCC2)Cc2ccco2)cc1	?	?	-67*	?	-18%
SMILES	HT1080-NT tox	DT40 TDP1 no CPT	IL-1B inflam inh	DT40 TDP1 CPT	HT1080 IDH1KD tx
CC(C)(C)OC(=O)[C@H]1[C@H](c2ccc([N+](=O)[O-])cc2)C2(C(=O)c3ccccc3C2=O)C2c3ccccc3C=NN21 (stereo not given in full)	-9%	18µM*	-27	?	-28%
COc1ccc(C(CNC(=O)C2CC(=O)N(Cc3ccccc3)C2)N2CCCC2)cc1 (stereo not given)	-1%	5%	-12	-9%	-2%
O=S(=O)(c1ccccc1)c1nnn2c1nc(NC1CCCCC1)c1sccc12	.	-6%	.	-18%	.
Oc1ccc(-c2cc(-c3ccc(O)cc3)nc(-c3ccccc3)n2)cc1	12µM*	?	-98*	?	?
C=C(C)C(=O)NNc1ccccc1	7.3µM*	7.3µM*	4	5.2µM*	21µM*
COc1cc(C(O)c2nc(-c3cccs3)cs2)ccc1F (stereo not given)	-8%	?	3	?	-19%
Cc1cccc(C)c1NC(=O)[C@@]1(CC(=O)O)CC(/C=C/c2ccccc2)=NO1	12%	-19%	29	-15%	5%
Cc1cc(C)c2nc(C)cc(N/N=C/c3ccc(O)cc3)c2c1	5.2µM*	3.3µM*	-98*	3.3µM*	5.8µM*
CCOc1ccc(CCNC(=O)Cn2nnc(-c3ccc(C(F)(F)F)cc3)n2)cc1OCC	.	?	.	-19%	.
CCOC(=O)C1=C(CNCc2ccc(C)cc2)NC(=O)NC1c1cc(C)ccc1C (stereo not given)	1%	?	7	20µM*	-10%
O=C(OCc1cn([C@H]2CN(C(=O)C3CCCCC3)[C@@H](c3ccccc3)C[C@@H]2O)nn1)c1ccccc1	-4%	21µM*	33	?	-7%
CCc1cc[n+](-c2nc([O-])sc2C=O)cc1	6%	-5%	33	12%	9%
Cc1cccc(C(=O)N/N=C2\CS(=O)(=O)N(C)c3ccsc32)c1	?	13µM*	22	21µM*	?
Cc1ccc(C)c(/C=N/Nc2nc3ccccc3c(=O)n2O)c1	-4%	?	-3	?	-9%
CCOC(=O)c1c(C)[nH]c(C)c1C(=O)Cn1nnc(-c2ccccc2C)n1	-5%	?	10	15µM*	-21%
COc1ccc(NC(=O)CN(C)C(=O)c2cn(-c3ccccc3)nc2-c2ccc(Cl)cc2)cc1	?	15µM*	-60*	?	?
Cc1ccc(S(=O)(=O)N2C(c3ccccc3)CC(=O)C3CN(S(=O)(=O)c4ccc(Cl)cc4)C(c4ccccc4)CC32)cc1 (stereo not given)	9%	?	-22	?	17%
CC(CNC(=O)c1ccc(CSc2nc3ccncc3n2Cc2cccc(F)c2)cc1)c1ccccc1 (stereo not given)	.	?	.	23µM*	.
Cc1cccn2c(=O)c3cc(C(=O)O)n(C)c3nc12	-10%	-9%	16	-7%	-13%
CCOc1ccc(CNC(=O)c2cc3oc4ccccc4c3n2C)cc1	-3%	?	?	?	-25%
N#Cc1nc(-c2cccc3ccccc23)oc1NCCN1CCCCC1	?	16µM*	?	18µM*	?
